Measured values as given in PubChem BioAssay (NCATS).
Inconclusive results are not listed. Calls of active or inactive are those of the source. Calls come from the whole dose curve; as a rule, active = well fitted curve in the direction sought with a large enough effect; inconclusive = small, poorly fitted or top-dose-only effect, or another doubt; inactive = no such curve, though single readings can be large; an effect the other way counts as inactive or inconclusive.

Legend:
[1] = tested on: KB-3-1; assay: Cytotoxic Profiling of Annotated Libraries Using Quantitative High-Throughput Screening (AID 1296008); details: Five cell lines viability, CellTiter-Glo ATP luminescence, 48-72 h; max response: active compounds read low; note: nearly all actives have a fitted effect of over 60% in size; for max response: % is set by controls: 0 for no effect and ±100 for the full control effect
In short: (§1)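 Compounds were pin-transferred onto cells and incubated 48 or 72 hr at 37 degree Celsius, 95% humidity. CellTiter-Glo was added, plates sat 10 min at room temperature, then ATP-coupled luminescence was imaged as the viability read-out.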

[2] = tested on: NIH3T3; assay: as above; details: Five cell lines viability, CellTiter-Glo ATP luminescence, 48-72 h; max response: active compounds read low
In short: as §1

[3] = tested on: HEK293T; assay: qHTS assay to identify novel small-molecules to repurpose for Merkel cell carcinoma treatment (AID 1296009); details: MCC and control cell lines, CellTiter-Glo viability, 72 h; series mostly up to 44.8 µM; note: nearly all actives have a fitted effect of over 60% in size
In short: (§2)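 Cells exposed to NPC (8-point) and MIPE (11-point) compound dilutions for 72 hr at 37 degree celsius; viability read by CellTiter-Glo luminescence, normalized to no-cell and DMSO in-plate controls.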

[4] = tested on: NIH3T3; assay: as above; details: MCC and control cell lines, CellTiter-Glo viability, 72 h; at 44.8 µM (top of the series) unless noted
In short: as §2

[5] = tested on: C33A; assay: Primary qHTS to identify gynecologic anti-cancer compounds using libraries of approved drugs and bioactive compounds (AID 1345084); details: Gynecologic cancer cell panel viability, ATPlite luminescence, 48 h; series mostly up to 57.5 µM; note: % is set by controls: 0 for no effect and ±100 for the full control effect; nearly all actives have a fitted effect of over 55% in size
In short: (§3)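 ATP-based viability (ATPlite), 1,000 cells/well, 16 h pre-incubation, 48 h compound at 37 C, 5% CO2, 15 min RT before read.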

[6] = tested on: CAOV3; assay: as above; details: Gynecologic cancer cell panel viability, ATPlite luminescence, 48 h; series mostly up to 57.5 µM
In short: as §3

[7] = tested on: CASKI; assay: as above; details: Gynecologic cancer cell panel viability, ATPlite luminescence, 48 h; series mostly up to 57.5 µM
In short: as §3

[8] = tested on: Es-2; assay: as above; details: Gynecologic cancer cell panel viability, ATPlite luminescence, 48 h; series mostly up to 57.5 µM
In short: as §3

[9] = tested on: HeLa; assay: as above; details: Gynecologic cancer cell panel viability, ATPlite luminescence, 48 h; series mostly up to 57.5 µM
In short: as §3

[10] = tested on: Hek293T; assay: as above; details: Gynecologic cancer cell panel viability, ATPlite luminescence, 48 h, control line for the selectivity index; series mostly up to 57.5 µM
In short: as §3

[11] = tested on: JEG-3; assay: as above; details: Gynecologic cancer cell panel viability, ATPlite luminescence, 48 h; series mostly up to 57.5 µM
In short: as §3

[12] = tested on: OV90; assay: as above; details: Gynecologic cancer cell panel viability, ATPlite luminescence, 48 h; series mostly up to 57.5 µM
In short: as §3

[13] = tested on: PA-1; assay: as above; details: Gynecologic cancer cell panel viability, ATPlite luminescence, 48 h; series mostly up to 57.5 µM
In short: as §3

CC1CCC2C(C)(C)C(O)CCC2(C)C12Cc1c(O)cc3c(c1O2)CN=C3N (stereo not drawn)
inactive: max response [1] 2.69% | outcome [2] | Potency [3] | outcome [4] | Potency [5] | Potency [6] | Potency [7] | Potency [8] | Potency [9] | Potency [10] | Potency [11] | Potency [12] | Potency [13]

C=C1CC[C@H]2[C@@](C)(CCC[C@@]2(C)C(=O)O)[C@@H]1CCC(C)CCO (stereo partly drawn)
inactive: max response [1] 2.57% | max response [2] 3.89% | Potency [3] | Potency [5] | Potency [6] | Potency [7] | Potency [8] | Potency [9] | Potency [10] | Potency [11] | Potency [12] | Potency [13]

COC(=O)C1=CO[C@@H](O[C@@H]2O[C@H](CO)[C@@H](O)[C@H](O)[C@H]2O)[C@@H]2[C@@H](C)[C@@H](O)C[C@H]12
inactive: outcome [1] | max response [2] 2.94% | Potency [3] | Potency [5] | Potency [6] | Potency [7] | Potency [8] | Potency [9] | Potency [10] | Potency [11] | Potency [12] | Potency [13]

CC1(C)CC2C(C1)C1(C)CCC13OC3(CO)C2O (stereo not drawn)
inactive: outcome [1] | max response [2] 5% | Potency [3] | Potency [5] | Potency [6] | Potency [7] | Potency [8] | Potency [9] | Potency [10] | Potency [11] | Potency [12] | Potency [13]

CC12CCC3c4ccc(O)cc4CCC3C1CCC2OC1OC(C(=O)O)C(O)C(O)C1O (stereo not drawn)
inactive: outcome [1] | max response [2] 1.3% | Potency [3] | Potency [5] | Potency [6] | Potency [7] | Potency [8] | Potency [9] | Potency [10] | Potency [11] | Potency [12] | Potency [13]

COC(=O)CC1(O)C(=O)Nc2ccccc21 (stereo not drawn)
inactive: outcome [1] | max response [2] 2.12% | Potency [3] | Potency [5] | Potency [6] | Potency [7] | Potency [8] | Potency [9] | Potency [10] | Potency [11] | Potency [12] | Potency [13]

C/C(=C/CCC(CO)C1CCC2(C)C3CCC4C(C)(C)C(OC5OC(CO)C(O)C(O)C5O)CC(O)C45CC35CCC12C)COC1OC(CO)C(O)C(O)C1O (stereo not drawn)
inactive: max response [1] -1.63% | max response [2] 0.608% | Potency [3] | Potency [5] | Potency [6] | Potency [7] | Potency [8] | Potency [9] | Potency [10] | Potency [11] | Potency [12] | Potency [13]

C=C1CC2C3(C)C(OC(C)=O)CC(=O)OC(C)(C)C3C(O)C(OC(C)=O)C2(C)C2C(=O)OC(C)C(=O)C12C (stereo not drawn)
inactive: max response [1] 8.43% | max response [2] -3.76% | Potency [3] | Potency [5] | Potency [6] | Potency [7] | Potency [8] | Potency [9] | Potency [10] | Potency [11] | Potency [12] | Potency [13]

C[C@@H]1O[C@@H](O[C@H]2[C@H](O)[C@@H](O)[C@H](OC[C@H]3O[C@@H](OC(=O)[C@]45CCC(C)(C)C[C@H]4C4=CCC6[C@@]7(C)C[C@H](O)[C@H](O[C@@H]8O[C@H](CO)[C@@H](O)[C@H](O)[C@H]8O)[C@@](C)(C(=O)O)C7CC[C@@]6(C)[C@]4(C)CC5)[C@H](O[C@@H]4O[C@H](CO)[C@@H](O)[C@H](O)[C@H]4O)[C@@H](O)[C@@H]3O)O[C@@H]2CO)[C@H](O)[C@H](O)[C@H]1O (stereo partly drawn)
inactive: max response [1] 7.15% | max response [2] 3.41% | outcome [3] inactive [at 9.27 µM] | activity change, negative = cytotoxicity [5] 4.28% [at 6.55 µM] | activity change, negative = cytotoxicity [6] 11.2% [at 6.55 µM] | activity change, negative = cytotoxicity [7] 9.67% [at 6.55 µM] | activity change, negative = cytotoxicity [8] 9.17% [at 6.55 µM] | activity change, negative = cytotoxicity [9] 0.162% [at 6.55 µM] | activity change, negative = cytotoxicity [10] 3.11% [at 6.55 µM] | activity change, negative = cytotoxicity [11] -3.92% [at 6.55 µM] | activity change, negative = cytotoxicity [12] 0.564% [at 6.55 µM] | activity change, negative = cytotoxicity [13] 15.2% [at 6.55 µM]

CC1(C)O[C@@]2(C)CC[C@@H]1C[C@@H]2OC1OC(CO)C(O)C(O)C1O (stereo partly drawn)
inactive: outcome [1] | max response [2] -8.31% | Potency [3] | Potency [5] | Potency [6] | Potency [7] | Potency [8] | Potency [9] | Potency [10] | Potency [11] | Potency [12] | Potency [13]

COC(=O)C1=CO[C@@H](O[C@@H]2O[C@H](CO[C@@H]3O[C@H](COC(=O)/C=C/c4ccc(O)cc4)[C@@H](O)[C@H](O)[C@H]3O)[C@@H](O)[C@H](O)[C@H]2O)[C@@H]2C(CO)=CC[C@H]12
inactive: max response [1] 6.83% | max response [2] 0.0703% | Potency [3] | Potency [5] | Potency [6] | Potency [7] | Potency [8] | Potency [9] | Potency [10] | Potency [11] | Potency [12] | Potency [13]

COC(=O)[C@H](OC(C)=O)[C@H]1C(C)(C)C(=O)[C@H]2CC3=C4CC(=O)O[C@@H](c5ccoc5)[C@]4(C)CCC3[C@@]1(C)C2=O (stereo partly drawn)
inactive: outcome [1] | outcome [2] | Potency [3] | Potency [5] | Potency [6] | Potency [7] | Potency [8] | Potency [9] | Potency [10] | Potency [11] | Potency [12]

COC1=CC(=O)O[C@@H](CCc2ccccc2)[C@@H]1O
inactive: max response [1] 5.84% | max response [2] 3.13% | Potency [3] | Potency [5] | Potency [6] | Potency [7] | Potency [8] | Potency [9] | Potency [10] | Potency [11] | Potency [12] | Potency [13]

CC(=O)N[C@H]1[C@H](O[C@H]2CC[C@@]3(C)C(CC[C@]4(C)C3CC=C3C5CC(C)(C)CC[C@]5(C(=O)O)[C@H](O[C@@H]5O[C@H](CO)[C@@H](O)[C@H](O)[C@H]5O)C[C@]34C)C2(C)C)O[C@H](CO[C@@H]2OC[C@H](O)[C@H](O)[C@H]2O[C@@H]2OC[C@@H](O)[C@H](O)[C@H]2O)[C@@H](O)[C@@H]1O (stereo partly drawn)
inactive: max response [1] 2.21% | max response [2] -4.54% | outcome [3] inactive [at 9.27 µM] | activity change, negative = cytotoxicity [5] -4.04% [at 11.6 µM] | activity change, negative = cytotoxicity [6] 4.01% [at 11.6 µM] | activity change, negative = cytotoxicity [7] -4.68% [at 11.6 µM] | activity change, negative = cytotoxicity [8] -1.11% [at 11.6 µM] | activity change, negative = cytotoxicity [9] 15.9% [at 11.6 µM] | activity change, negative = cytotoxicity [10] -2.94% [at 11.6 µM] | activity change, negative = cytotoxicity [11] -2.88% [at 11.6 µM] | activity change, negative = cytotoxicity [12] -0.313% [at 11.6 µM] | activity change, negative = cytotoxicity [13] -6.75% [at 11.6 µM]
